Screening results: PubChem BioAssay, several laboratories
CYP2C19 inhib = blocks human cytochrome P450 2C19; CYP2C19 Supersomes, luciferin-H EGE luminescence, 30 min; hit rate 21% among 96,000; P33261; inhibition, % at 5 µM;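 active = CYP2C19 inhibition above a set limit at 5 µM in the primary screen, cut at about 50% in these data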;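 also: plate controls were negative control wells for no effect and 2.5 mM tranylcypromine positive control for full effect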
CYP2C9 inhib = human CYP2C9 inhibition. CYP2C9 Supersomes, luciferin-H conversion, luminescence. inhibition, % at 5 µM. hit rate 20% among 96,000. AID 777;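 active = blocking of liver enzyme CYP2C9 beyond about 50% at 5 µM, limit read from the data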
CYP2C9 activ = CYP2C9 (human) activation | P11712 | recombinant CYP2C9, luciferin-H conversion, luminescence; stronger effect = higher value; factor 1 = untreated enzyme, 0 = blocked | activation factor at 5 µM | hit rate 1.4% among 96,000 | AID 1024;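 active = activation factor of 2 or more for CYP2C9 at a 5 µM dose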;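 also: 0 = sulfaphenazole-blocked wells and 1 = vehicle-only wells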
PLK1 inh = inhibitors of human PLK1 kinase; recombinant PLK1 kinase, TR-FRET peptide phosphorylation; inhibition, % at 10 µM; hit rate 0.53% among 97,000;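 active = inhibition of 50% or more in the single-concentration screen; inactive = inhibition below 50%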;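 also: 0% = DMSO max control and 100% = H-89 dihydrochloride min control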
Target sequence (P53350 whole entry, looked up): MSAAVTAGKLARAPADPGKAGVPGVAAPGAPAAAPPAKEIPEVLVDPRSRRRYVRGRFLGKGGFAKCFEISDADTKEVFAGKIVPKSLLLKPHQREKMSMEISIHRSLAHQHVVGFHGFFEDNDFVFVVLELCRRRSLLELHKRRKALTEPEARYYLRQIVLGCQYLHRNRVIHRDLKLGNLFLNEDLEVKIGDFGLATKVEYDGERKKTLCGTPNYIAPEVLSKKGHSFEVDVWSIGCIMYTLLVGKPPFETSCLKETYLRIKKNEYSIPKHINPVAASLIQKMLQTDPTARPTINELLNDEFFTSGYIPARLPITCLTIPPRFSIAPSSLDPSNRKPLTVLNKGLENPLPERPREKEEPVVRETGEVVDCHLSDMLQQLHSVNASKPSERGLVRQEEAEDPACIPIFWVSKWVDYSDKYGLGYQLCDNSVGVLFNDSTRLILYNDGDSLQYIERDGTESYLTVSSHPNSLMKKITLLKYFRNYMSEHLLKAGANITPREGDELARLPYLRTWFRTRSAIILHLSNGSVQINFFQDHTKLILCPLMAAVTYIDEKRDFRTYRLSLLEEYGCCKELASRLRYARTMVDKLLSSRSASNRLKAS
CYP2C19 activ = activators of human cytochrome P450 2C19 | recombinant CYP2C19, luciferin-H EGE luminescence; stronger effect = higher value; 0 = fully inhibited enzyme, 1 = untreated enzyme | activation factor at 5 µM | 96,000 tested, under 10 active | AID 1025;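 active = activation factor of at least 2 at 5 µM in the primary screen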;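 also: 0 = wells with 2.5 mM tranylcypromine and 1 = vehicle-only wells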
PLK1 PBD inh = blocks phosphopeptide binding to human Plk1 polo box domain. P53350. Plk1 PBD phosphopeptide binding, fluorescence polarization. inhibition, %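 (tested at about 20 µM)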. hit rate 0.13% among 97,000. AID 693; in the data active = inhibition above about 34%, passing the limit was not always enough
* marks the source's active call; other numbers are inactive results. An excerpt weighted towards active compounds, which were near 28% of everything screened.

For COc1ccc(-c2nc(S(=O)(=O)c3ccc(C)cc3)c(N3CCCC3)o2)cc1 the results were CYP2C19 inhib 14, CYP2C9 inhib -1, CYP2C9 activ 1, PLK1 inh -7, CYP2C19 activ 0.9 and PLK1 PBD inh 0.
For Cc1ccc(/C=N/NC(=O)CSCc2ccc(Cl)cc2)cc1 the results were CYP2C19 inhib 25, CYP2C9 inhib 28, CYP2C9 activ 0.7, PLK1 inh 2, CYP2C19 activ 0.7 and PLK1 PBD inh -9.
Cc1nnc(NC(=O)C2CCCN(c3ncccn3)C2)s1 (stereo not given) was read as CYP2C19 inhib 6, CYP2C9 inhib 4, CYP2C9 activ 1, PLK1 inh -18, CYP2C19 activ 0.9 and PLK1 PBD inh -11.
`O=C(OCC(=O)N1CCN(C(=O)c2ccco2)CC1)c1ccccc1O` gave CYP2C19 inhib 46, CYP2C9 inhib 72*, CYP2C9 activ 0.3, PLK1 inh 2, CYP2C19 activ 0.5 and PLK1 PBD inh 1.
For CSc1nc(N)nc(-c2cccs2)c1C#N the results were CYP2C19 inhib 78*, CYP2C9 inhib 58*, CYP2C9 activ 0.4, PLK1 inh -5, CYP2C19 activ 0.2 and PLK1 PBD inh -2.
O=C(COc1cc(O)c2c(=O)cc(-c3ccccc3)oc2c1)c1ccccc1 was read as CYP2C19 inhib 32, CYP2C9 inhib 59*, CYP2C9 activ 0.4, PLK1 inh -21, CYP2C19 activ 0.7 and PLK1 PBD inh 19.
For CCC(=O)N1CCN(c2ccc(Cl)cc2NC(=O)Cc2ccccc2)CC1 the results were CYP2C19 inhib 83*, CYP2C9 inhib 79*, CYP2C9 activ 0.2, PLK1 inh -5, CYP2C19 activ 0.2 and PLK1 PBD inh 2.
Cc1cc(=O)[nH]c(SC/C=C/c2ccccc2)n1 was read as CYP2C19 inhib 47, CYP2C9 inhib 32, CYP2C9 activ 0.7, PLK1 inh 0, CYP2C19 activ 0.5 and PLK1 PBD inh 18.
For CC1CCCC(NC(=O)COC(=O)COc2ccc(Cl)cc2)C1C (stereo not given) the results were CYP2C19 inhib 20, CYP2C9 inhib 15, CYP2C9 activ 0.8, PLK1 inh -9, CYP2C19 activ 0.8 and PLK1 PBD inh 8.
c1ccc(C(c2nnnn2Cc2cccs2)N2CCN(C3CCCC3)CC2)cc1 (stereo not given) was read as CYP2C19 inhib 24, CYP2C9 inhib 6, CYP2C9 activ 0.9, PLK1 inh -4, CYP2C19 activ 0.8 and PLK1 PBD inh -3.
Screening CC(O)C(=O)NCCOCCOCCNC(=O)C(C)O (stereo not given) returned CYP2C19 inhib 66*, CYP2C9 inhib 44, CYP2C9 activ 0.6, PLK1 inh -5, CYP2C19 activ 0.3 and PLK1 PBD inh 5.
`O=S(=O)(c1cccc(-c2nnc(SCc3ccc(Cl)cc3)o2)c1)N1CCCCC1` gave CYP2C19 inhib 69*, CYP2C9 inhib 87*, CYP2C9 activ 0.1, PLK1 inh -6, CYP2C19 activ 0.3 and PLK1 PBD inh 1.
For CC(C)N(C(=O)CSc1nnnn1C1CCCC1)C(C)C the results were CYP2C19 inhib 81*, CYP2C9 inhib 28, CYP2C9 activ 0.7, PLK1 inh -25, CYP2C19 activ 0.2 and PLK1 PBD inh -1.
`Cc1ccc(-c2nn3c(C)nnc3s2)cc1NC(=O)C(C)C` gave CYP2C19 inhib 14, CYP2C9 inhib 11, CYP2C9 activ 0.9, PLK1 inh 11, CYP2C19 activ 0.9 and PLK1 PBD inh 25.
Screening CC1=CC(C)(C)Nc2ccc(C)cc21 returned CYP2C19 inhib 9, CYP2C9 inhib -21, CYP2C9 activ 1.2, PLK1 inh -3, CYP2C19 activ 0.9 and PLK1 PBD inh 13.
Screening CCn1c(SCC(=O)Nc2cc(C)on2)nc2c(c1=O)SC(C)C2 (stereo not given) returned CYP2C19 inhib 16, CYP2C9 inhib 62*, CYP2C9 activ 0.4, PLK1 inh 1, CYP2C19 activ 0.8 and PLK1 PBD inh -14.
`CN1c2ccsc2/C(=N/NC(=O)c2c(F)cccc2F)CS1(=O)=O` gave CYP2C19 inhib 0, CYP2C9 inhib 6, CYP2C9 activ 0.9, PLK1 inh -5, CYP2C19 activ 1 and PLK1 PBD inh 2.
For Cc1cnn(-c2ccc3nnc(-c4ccc(Cl)cc4)n3n2)c1 the results were CYP2C19 inhib 19, CYP2C9 inhib 28, CYP2C9 activ 0.7, PLK1 inh -20, CYP2C19 activ 0.8 and PLK1 PBD inh -17.
COc1ccc(-c2csc(Cc3nnc(N4CCOCC4)n3-c3ccccc3)n2)cc1 was read as CYP2C19 inhib -18, CYP2C9 inhib 12, CYP2C9 activ 0.9 and CYP2C19 activ 1.2.
Screening CC1Cc2ccccc2N1c1ncnc2c1nnn2Cc1ccccc1Cl (stereo not given) returned PLK1 inh -10 and PLK1 PBD inh -12.
For COC(=O)c1ccc(OCCn2cnc3ccccc3c2=O)cc1 the results were CYP2C19 inhib 29, CYP2C9 inhib 25, CYP2C9 activ 0.7 and CYP2C19 activ 0.7.
Screening O=C(CSc1nnc(-c2cccs2)o1)N1CCCc2ccccc21 returned CYP2C19 inhib 77*, CYP2C9 inhib 32, CYP2C9 activ 0.7, PLK1 inh -12, CYP2C19 activ 0.2 and PLK1 PBD inh 2.
COc1ccc(-n2nnnc2SCC(=O)Nc2nnc(C)s2)cc1OC was read as CYP2C19 inhib 39, CYP2C9 inhib 45, CYP2C9 activ 0.6, PLK1 inh -7, CYP2C19 activ 0.6 and PLK1 PBD inh -4.
For CN1C(=O)c2cccc(NC(=O)C3CCCCC3)c2C1=O the results were CYP2C19 inhib 74*, CYP2C9 inhib 43, CYP2C9 activ 0.6, PLK1 inh -8, CYP2C19 activ 0.3 and PLK1 PBD inh 20.
Screening Cc1cc(Nc2cnc3ccccc3n2)n(-c2ccccc2)n1 returned CYP2C19 inhib 69*, CYP2C9 inhib 72*, CYP2C9 activ 0.3, PLK1 inh -8, CYP2C19 activ 0.3 and PLK1 PBD inh -24.
Screening CCOC(=O)N1CCN(C(=O)COc2ccc(Cl)cc2)CC1 returned CYP2C19 inhib 38, CYP2C9 inhib -13, CYP2C9 activ 1.1, PLK1 inh -5, CYP2C19 activ 0.6 and PLK1 PBD inh 15.
`CC1CCc2nn(CC(=O)NCc3ccc4c(c3)OCO4)cc2C1` (stereo not given) gave CYP2C19 inhib 5, CYP2C9 inhib 40, CYP2C9 activ 0.6 and CYP2C19 activ 0.9.
Screening CCOc1ccc(CC2CC(=O)NC2=O)cc1 (stereo not given) returned CYP2C19 inhib 11, CYP2C9 inhib -4, CYP2C9 activ 1, PLK1 inh -2, CYP2C19 activ 0.9 and PLK1 PBD inh -3.
